Usually inhibition stands for the drop in the measured response relative to a control, in per cent.

In all, about 200,000 compounds went through this assay and about 700 (0.35%) were called active.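 How the source made its calls: active means inhibition above a set limit, the mean inhibition across all tested compounds plus 3 SD (cut at about 34% in these data); inactive means the rest.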 Shown is part of a subset that was picked to be rich in actives.

The assay in a line: STAT1 signaling inhibitors, primary screen, cell-based, HTS, luciferase reporter (AID 920).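 Further: 0% = IFN-gamma with DMSO and 100% = IFN-gamma with 300 µM nifuroxazide.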 As to conditions: NIH 3T3 STAT1-luciferase reporter, IFN-gamma, luminescence; at 5.5 µM; active compounds read high. A general note: In a reporter assay the amount or activity of a reporter protein is the signal.
With `COc1ccccc1C(=O)NNC(=O)c1ccc(NC(=O)c2ccccc2)cc1`, the inhibition is 3.37% (inactive).
To `COc1ccc(C2=NN(C(=O)CCC(=O)O)C(c3cccs3)C2)cc1OC` (stereo unspecified) belongs 3.75% (inactive); to `COc1cc(SC)ccc1C(=O)Nc1cc(C)ccn1`, -2.53% (inactive).
For the molecule `Cc1cccc(NC(=O)c2ccc3ccccc3n2)n1`, the inhibition is -31.6% (inactive).
In the case of `O=C(CN1C(=O)c2ccccc2S1(=O)=O)N1CCc2ccccc21`, the inhibition is 61.3% (active).
As for `O=C(CCN1CCN(c2ccccc2)CC1)NNC(=S)Nc1ccccc1`, the inhibition was 12.2% (inactive).
To `O=C(CC(O)(C(F)(F)F)C(F)(F)F)Nc1ccc(Cl)c(Cl)c1` belongs 48.3% (active).
In the case of `CCn1c(SCC(=O)Nc2ccc(OC)c(OC)c2)nnc1-c1c[nH]c2ccccc12`, the inhibition is 3.46% (inactive).
On to `CS(=O)(=O)N1CCC(C(=O)N2CCN(c3ccccc3)CC2)CC1`, for which the inhibition is 7.02% (inactive).
To `CCCN1C(=O)C(Cc2nc3ccccc3c(=O)n2-c2ccccc2)c2cc(C)ccc21` (stereo unspecified) belongs 6.11% (inactive).
For `Cc1ccc(-n2c(SCC(=O)Nc3ncc(Cl)cc3Cl)nc3ccccc32)cc1` the value was 12.4% (inactive); for `O=C(COC(=O)c1ccc(F)cc1)Nc1nc2ccc([N+](=O)[O-])cc2s1`, -0.42% (inactive).
As to `CCCC(=O)Nc1ccccc1N1CCN(C(=O)c2ccccc2)CC1`, the inhibition was 34.8% (active).
Regarding `CCn1c(/C=N/NC(=O)c2ccc(OC)cc2)nc2ccccc21`, the inhibition was 1.5% (inactive).
Consider `O=C(C1=C[C@H](c2coc3ccccc3c2=O)C[C@H](OCc2ccc(CO)cc2)O1)N1CCN(Cc2ccccc2)CC1`, for which the inhibition is 7.51% (inactive).
As for `O=C1C2C3C=CC(C4CC34)C2C(=O)N1c1nccs1` (stereo unspecified), the inhibition was 3.92% (inactive).
To `CCn1c2ccccc2c2cc(NC(=O)COC(=O)c3cc(S(=O)(=O)N4CCCCC4)ccc3Cl)ccc21` belongs 5.58% (inactive); to `Cc1ccc(Oc2ccc(N)cc2)cc1`, -19.6% (inactive); to `C/C(=N/NC(=O)C1COc2ccccc2O1)c1ccco1` (stereo unspecified), -4.92% (inactive).
To `O=C(C1CCN(C2CCN(Cc3ccc4cc(F)ccc4n3)CC2)CC1)N1CCCC1` belongs 2.2% (inactive); to `O=C(/C=C/c1ccccc1[N+](=O)[O-])NCC1CCCO1` (stereo unspecified), -5.46% (inactive).
For `CS(=O)(=O)N(Cc1ccccc1)c1ccc(C(=O)NN=C2CCCCCC2)cc1` the value was 6.58% (inactive).
For `CN(C)CCNC(CC(=O)Nc1ccc(Cl)c(Cl)c1)C(=O)O` (stereo unspecified), the inhibition is 0.9% (inactive).
For `O=C1CC(c2c(F)cccc2Cl)C(n2cncn2)C(O)=C1C1NCCc2ccccc21` (stereo unspecified), the inhibition was -3.15% (inactive).
Turning to `O=C(c1cccc([N+](=O)[O-])c1)N1CCN(C(=O)c2ccco2)CC1`, the inhibition was 1.07% (inactive).
Regarding `CN(C)S(=O)(=O)c1cccc(NC(=S)N/N=C/C(=O)c2ccccc2)c1`, the inhibition was -1.89% (inactive).
With `NS(=O)(=O)c1cccc(NC(=O)CSc2nc3ccccc3n2-c2ccccc2)c1`, the inhibition was 55.1% (active).
With `O=C(c1cn(-c2ccccc2)nc1-c1cc2ccccc2oc1=O)N1CCOCC1`, the inhibition is 2.66% (inactive).
As to `CN(c1ccc2nc3ccccc3c(=O)n2n1)C1CCCCC1`, the inhibition was 90.1% (active).
Consider `COc1ccc(C(=O)/C=C/Nc2ccccn2)cc1`, for which the inhibition is 82.5% (active).
In the case of `O=C(O)c1ccc(N/N=C/c2cn(-c3ccccc3)nc2-c2cccs2)cc1`, the inhibition was -5.55% (inactive).
With `CCN(C(=O)c1ccc(Br)cc1)c1ccccc1`, the inhibition was 12.3% (inactive).
In the case of `CC(=O)c1cc(C#N)c(N2CCCCC2)nc1C`, the inhibition was 2.46% (inactive).
With `O=C(O)CSc1nnc(-c2ccc3c(c2)OCO3)n1-c1ccccc1`, the inhibition was -5.92% (inactive).
`COc1ccc(/C=N/NC(=O)c2ccccc2)cc1OS(=O)(=O)c1ccccc1`: the inhibition was 6.31% (inactive).
In the case of `C=CCN1C(=O)C(Cc2ccc(OCC)cc2)SC1=Nc1ccc(C(=O)O)cc1` (stereo unspecified), the inhibition is 11.1% (inactive).
`O=C(Nc1nc2ccc([N+](=O)[O-])cc2s1)c1ccc(S(=O)(=O)N2CCCc3ccccc32)cc1`: the inhibition was 12.3% (inactive).
Take `COc1ccc(C(=O)Nc2ccc3c(c2)OCO3)cc1OC`: the inhibition is -0.74% (inactive).
Consider `C(=N\Nc1ccc2ccccc2n1)/c1ccc2c(c1)OCO2`, for which the inhibition is 68.7% (active).
Take `COC(=O)C1=C(C)N(C(C)c2ccccc2)C(=O)/C1=C\c1ccco1` (stereo unspecified): the inhibition was 6.65% (inactive).
With `O=C(O)c1ccc(N/N=C/c2ccc3ncccc3c2)cc1`, the inhibition was 37.4% (active).
For the molecule `Cn1cccc1/C=C1\SC(=S)N(NC(=O)c2ccc(Cl)cc2)C1=O`, the inhibition is -4.58% (inactive).
As for `COCCNC(=S)N1CCC(NC(=O)C23CC4CC(CC(C4)C2)C3)CC1`, the inhibition is -0.94% (inactive).
Take `CCOc1c(Cl)cc(/C=N/O)cc1OC`: the inhibition is 5.54% (inactive).
To `CC(=O)NC(Cc1ccc(F)c(F)c1)C(=O)NC1CCN(c2nnnn2-c2ccccc2)CC1` (stereo unspecified) belongs 5.49% (inactive); to `COc1ccc(C(=O)Nc2ccccc2C(=O)N/N=C/c2ccccc2OC)cc1`, 58.5% (active); to `COc1cccc(-c2nc3cc(C)ccc3o2)c1`, -6.24% (inactive).
For the molecule `CCOC(=O)C1(Cc2ccc(Cl)cc2)CCN(C(=O)C2=NNC(=O)CC2)CC1`, the inhibition is 2.27% (inactive).
To `O=C(CSCc1ccccc1)N1CCc2ccccc21` belongs -41.3% (inactive).
For `CC1CC(C)(C)NC(=S)N1CCC(=O)N1CCN(Cc2ccccc2)CC1` (stereo unspecified), the inhibition was -1.54% (inactive).
With `Nc1ccc(OCC(O)C[n+]2ccc(CCS(=O)(=O)[O-])cc2)cc1` (stereo unspecified), the inhibition was 0.06% (inactive).
For `CCCNC(=O)c1c(N)n(-c2ccc(S(N)(=O)=O)cc2)c2nc3ccccc3nc12` the value was -1.16% (inactive); for `O=C(O)c1cccc(NC(=S)N/N=C/c2c[nH]c3ccccc23)c1`, 58% (active); for `Cc1noc(C)c1COc1cccc(C(=O)Nc2cccnc2)c1`, 2.53% (inactive).
To `COc1ccc(-c2noc(-c3ccc(C)cc3)n2)cc1` belongs -36.1% (inactive); to `COc1cc2c(C(=O)N3CCN(C)CC3)c(CSc3ccccc3)n(C)c2cc1Br`, 10.4% (inactive); to `COc1ccc2c(CC(=O)OCC(=O)Nc3ccccc3[N+](=O)[O-])coc2c1`, 0.3% (inactive).
Turning to `Cc1cccc(NS(=O)(=O)c2ccc(C)c(C(N)=O)c2)c1`, the inhibition was 14% (inactive).
Take `CCN(CC)S(=O)(=O)c1ccc(NC(=O)c2cccnc2Cl)c(NC(=O)c2cccnc2Cl)c1`: the inhibition was 10.8% (inactive).
Consider `CCOc1cc(C)c(Cl)cc1S(=O)(=O)n1nnc2ccccc21`, for which the inhibition is 42.2% (active).
For `CCOc1ccc(OCc2ccc(C(=O)Nc3cccc(C)n3)o2)cc1`, the inhibition is -24.1% (inactive).

The values above are taken from PubChem BioAssay AID920 (The Scripps Research Institute Molecular Screening Center, 2007).
